Screens (PubChem)
Vaccinia Venus: inhibitors of vaccinia virus (Venus reporter). Vaccinia virus Venus reporter expression, fluorescence. Potency, µM (doses to about 36.5 µM), without a hit: top-dose activity change, negative = inhibition, most hits filed as inhibitors. actives 0.46% (n = 330,000); calls by dose curve; tested in A549 cells; note: nearly all actives have a fitted effect of over 30% in size
Pf growth 48h: inhibits P. falciparum growth in the first generation, 48 h; Potency, µM (top dose mostly 28.7 µM), for the others: at the highest dose activity change, negative = inhibition, actives largely listed as inhibitors; actives 5.9% (n = 310,000); AID 504832; P. falciparum luciferase growth in erythrocytes, 48 h
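Luciferase-expressing P. falciparum in infected erythrocytes (2% hematocrit, 0.1% parasitemia final) in RPMI 1640/0.5% Albumax were exposed to compound for 48 hours at 37 C, 5% CO2; growth read as luminescence.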
AMA1 RON2 block: inhibitors of Plasmodium falciparum AMA1-RON2 interaction | actives 0.2% (n = 360,000) | AlphaScreen AMA1-biotinylated RON2 peptide binding | AID 720542 | Potency, µM (top dose mostly 58.2 µM), inactives show top-dose activity change, negative = inhibition, hits mostly inhibitors;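 note: 0% = vehicle wells and -100% = peptide control; nearly all actives have a fitted effect of over 45% in size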
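AMA1 (3D7) with his tag at 25 nM final met compounds first, then biotinylated RON2 peptide at 25 nM; detection used donor plus acceptor beads, 10 µg/mL apiece, read by AlphaScreen after 30 min at room temperature.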
Vaccinia mCherry: vaccinia inhibition (mCherry reporter); Vaccinia virus mCherry reporter infection, fluorescence; Potency, µM (series often up to 36.5 µM), for inactives: top-dose activity change, negative = inhibition, actives largely listed as inhibitors; actives 0.63% (n = 310,000); AID 720579; calls by dose curve; tested in A549 cells; note: nearly all actives have a fitted effect of over 35% in size
Pf growth 96h: P. falciparum growth inhibition at 96 hours. actives 6.9% (n = 320,000). P. falciparum luciferase reporter growth, 96 h. AID 504834. Potency, µM (top dose mostly 28.7 µM), for the others: at the highest dose activity change, negative = inhibition, actives largely listed as inhibitors
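P. falciparum expressing integrated firefly luciferase grown in erythrocytes (2% hematocrit, 0.05% parasitemia final) with compounds for 96 hours at 37 C, 5% CO2. Growth inhibition read as loss of luminescence after adding luciferase detection reagent.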
Starred values were filed as active, the others as inactive; i = inactive; u = inconclusive; x = no result given; [ ] = dose if it differs, or a comment. Only some compounds are listed: those with a hit (about 8.7% of all), similar ones and a draw of the others. Unless noted, calls come from the whole dose curve; as a rule, active = well fitted curve in the direction sought with a large enough effect; inconclusive = small, poorly fitted or top-dose-only effect, or another doubt; inactive = no such curve, though single readings can be large; an effect the other way counts as inactive or inconclusive. Unless noted, % is set by controls: 0 for no effect and ±100 for the full control effect; potency is the fitted concentration of half-maximal effect.

SMILES | Vaccinia Venus | Pf growth 48h | AMA1 RON2 block | Vaccinia mCherry | Pf growth 96h
COc1ccc(N=C2SC(CC(=O)Nc3ccccc3)C(=O)N2CCN2CCOCC2)cc1 (stereo unspecified) | -7% | -5% | -5% | i | -2%
COc1cccc(OCCNc2cc(N3CCOCC3)ccc2[N+](=O)[O-])c1 | u | 15% | -21% | -24% | 0.41µM*
CCO[C@@H]1OC(C(=O)N2CCN(Cc3ccc4c(c3)OCO4)CC2)=C[C@H](c2ccc3c(c2)OCO3)[C@H]1CCCO | -26% | u | -1% | i | 3.3µM*
CCn1cc(CN2CCCC(C(=O)Nc3cccc(-c4cc5ccccc5[nH]4)c3)C2)cn1 (stereo unspecified) | -29% | 10µM* | -3% | u | 86%
Cc1cccc(N2C(=O)CN(Cc3ccccc3)C2=S)c1 | -5% | x | 36% | -26% | 0%
COc1ccc(C2CC(c3ccccc3)=NN2C(=O)c2ccc(F)cc2)cc1 (stereo unspecified) | -14% | 12µM* | -5% | -1% | -24%
CCSc1ncc(Cl)c(C(=O)Nc2c(C(=O)Nc3ccc(Cl)cc3)oc3ccccc23)n1 | -1% | x | x | -12% | x
c1ccc(N2CCN(c3ccccc3)C2c2cccnc2)cc1 | -18% | 3.7µM* | -7% | x | 482%
CN(C)c1ccc(/C=C2/C[N+](C)(C)C/C(=C/c3ccc(N(C)C)cc3)C2=O)cc1 | 278% | x | 22µM* | 13% | x
O=C(Sc1cccc2cccnc12)c1ccc(F)cc1 | x | 6.6µM* | x | x | u
CCCCn1c2ccc(F)cc2c2nnc(SCCN3CCCCC3)nc21 | u | u | -4% | -7% | -2%
Cc1cccc2cc(C(c3nnnn3C(C)(C)C)N3CCN(C(=O)c4ccco4)CC3)c(=O)[nH]c12 (stereo unspecified) | -10% | 3.3µM* | 0% | -20% | -25%
Cn1c2ccccc2c2cc(/C=N/NC(=O)c3ccc(N)cc3)ccc21 | -28% | 13µM* | 19% | -21% | u
Cc1cc(C)c2oc(-c3cccc(NC(=O)c4cc5ccccc5o4)c3)nc2c1 | 2% | x | x | 5% | x
CCOc1cc(N2CCOCC2)c(OCC)cc1NC(=O)Cc1ccc(OC)c(OC)c1 | -13% | 9.3µM* | -9% | -24% | 180%
Cc1cnc(CN2CCc3c([nH]c4ccccc34)C2CC(C)C)[nH]1 (stereo unspecified) | -5% | 13µM* | 6% | u | -1%
O=S(=O)(Oc1ccccc1/C=N/n1cnnc1)c1ccccc1 | 3% | 10% | 3% | i | 12µM*
Cc1ccc(OCCCC(=O)NCc2ccco2)c(C)c1 | x | 4.1µM* | x | x | 11%
Cc1ccc2c(=O)[nH]c(Nc3nc(C)cc(-c4ccccc4)n3)nc2c1 | -26% | u | 2% | -10% | u
COc1ccc(NC(=O)COc2ccc(/C=C/c3cccc[n+]3C)cc2OC)cc1 | -3% | 0.93µM* | -1% | -11% | 5%
Cc1ccc(-c2cn3cccnc3n2)cc1NC(=O)c1c(-c2ccccc2Cl)noc1C | -30% | u | -1% | 2% | 37%
COc1ccc(OC)c(NC(=O)CN(Cc2ccc(F)cc2)C2CCCCC2)c1 | -18% | 4.7µM* | u | -29% | u
Cc1c(C#N)c2ccccc2n1CC(=O)NC(C)c1ccccc1 (stereo unspecified) | x | 2.9µM* | 2% | x | x
CCOc1ccc(NC(=O)Cn2nc(-c3ccncc3)ccc2=O)cc1 | 11% | x | x | 3% | x
COCC(=O)Nc1cc(C(=O)N2CCN(c3ccccc3)C(=O)C2)cc2nc(-c3ccccc3)n(C)c12 | -5% | x | x | -13% | x
SMILES | Vaccinia Venus | Pf growth 48h | AMA1 RON2 block | Vaccinia mCherry | Pf growth 96h
COc1ccc(F)cc1CN1CCN(C(=O)CCC(=O)Nc2nnc(C(C)C)s2)CC1 | -18% | -13% | 10% | -33%[1.46 µM] | u
COc1ccccc1Nc1nnc(SCC(=O)NC2CC2)s1 | x | u | 7% | x | u
CCC(=O)N1CCN(c2ccc(Cl)cc2NC(=O)c2ccc(N3CCCC3)c([N+](=O)[O-])c2)CC1 | x | u | -10% | x | 1.9µM*
Cn1cc(S(=O)(=O)N2CCCCCC2)cc1C(=O)Nc1ccccc1F | -14% | x | x | 0% | x
Cc1ccc2[nH]c(=O)c(C(c3nnnn3C(C)(C)C)N3CCN(C(=O)c4ccco4)CC3)cc2c1 (stereo unspecified) | x | 9.3µM* | 2% | x | u
O=C(Sc1cccc2cccnc12)c1ccccc1Br | x | 1.3µM* | x | x | 4.7µM*
CCOC(=O)C1=C(CC)Nc2ccccc2N=C1NC(=O)Nc1ccc(Cl)c(Cl)c1 | u | x | u | u | 2.6µM*
Cc1cccc(CN2CCc3c([nH]c4ccccc34)C2CC(C)C)n1 (stereo unspecified) | -6% | 9.3µM* | 18% | -16% | 10µM*
CCOC(=O)c1c(NC(NC(C)=O)C(Cl)(Cl)Cl)sc2c1CCCC2 (stereo unspecified) | -22% | u | 9%[2.32 µM] | -16% | u
O=c1c2c([nH]c3ccccc13)CCCCCC2 | x | u | -5% | x | 3%
CCOCCn1c(CN2CCN(C(c3ccccc3)c3ccccc3)CC2)nc2c1c(=O)n(C)c(=O)n2C | 0% | 1.5µM* | -13% | 17% | -10%
CC(=O)Nc1nc2c(s1)CCc1ccccc1-2 | x | 67% | -8% | x | 62%
Cc1ccc(Cl)cc1NC(=O)C1CCN(S(=O)(=O)c2cccc3nonc23)CC1 | -2% | x | x | -10% | x
CCC1CCCCN1C(=O)c1ccc2nc(Cc3ccc(OC)cc3)oc2c1 (stereo unspecified) | x | u | -5% | x | 17%
CCOC(=O)C1CCCN(S(=O)(=O)c2ccc3c(c2)CC(C)N3C(=O)C2CC2)C1 (stereo unspecified) | -6% | -18% | -3% | -13% | 10µM*
COCCCN1C2=C(C(=O)CC(C)(C)C2)C(c2ccc(O)c(OC)c2)C2=C1CC(C)(C)CC2=O | -1% | u | 5% | -17% | -8%
CCN1CCN(C(=O)/C=C/c2ccc(C(C)C)cc2)CC1 | -11% | x | 10% | -7% | x
CCCC(C(=O)NC1CCCC1)N(C(=O)Cn1nnc(-c2ccc(C)o2)n1)c1ccccc1OC (stereo unspecified) | x | 10µM* | 24% | x | x
Cc1ccc2sc(N3CCN(C(=O)c4ccc([N+](=O)[O-])o4)CC3)nc2c1C | -19% | 0.37µM* | -7% | -9% | 0.74µM*
Cn1cccc1-c1nc2ccc(NC(=O)c3cccs3)cc2[nH]1 | -3% | 1% | -12% | -2% | 12µM*
O=C(Cn1nc(C(=O)O)c2ccccc2c1=O)Nc1cccc(S(=O)(=O)N2CCCCC2)c1 | 14% | x | -2% | -9% | x
C=C1CCC(O)C/C1=C/C=C1\CCC[C@]2(C)[C@@H]([C@H](C)/C=C/[C@H](C)C(C)C)CC[C@@H]12 (stereo partly specified) | x | -18% | x | x | u
